# Rows were chosen to be rich in hits. Some 32% of all compounds tested hit in one or more screens of this group.
# CYP2C19 act – human CYP2C19 activators, primary screen, biochemical, luminescence; Cytochrome P450 2C19 (Homo sapiens), P33261; recombinant CYP2C19, luciferin-H EGE luminescence; stronger effect = higher value; 0 = fully inhibited enzyme, 1 = untreated enzyme; activation factor at 5 µM; 96,000 tested, under 10 active; AID 1025, 2008;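 active = activation factor of at least 2 at 5 µM in the primary screen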;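 also: 0 = wells with 2.5 mM tranylcypromine and 1 = vehicle-only wells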
# CYP2C9 act – human CYP2C9 activators, primary screen, biochemical, luminescence; Cytochrome P450 2C9 (Homo sapiens), P11712; recombinant CYP2C9, luciferin-H conversion; stronger effect = higher value; factor 1 = untreated enzyme, 0 = blocked; activation factor at 5 µM; 96,000 compounds, 1.4% hits;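 active = activation factor of 2 or more for CYP2C9 at a 5 µM dose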;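 also: 0 = sulfaphenazole-blocked wells and 1 = vehicle-only wells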
# Target sequence (P11712 whole entry, looked up): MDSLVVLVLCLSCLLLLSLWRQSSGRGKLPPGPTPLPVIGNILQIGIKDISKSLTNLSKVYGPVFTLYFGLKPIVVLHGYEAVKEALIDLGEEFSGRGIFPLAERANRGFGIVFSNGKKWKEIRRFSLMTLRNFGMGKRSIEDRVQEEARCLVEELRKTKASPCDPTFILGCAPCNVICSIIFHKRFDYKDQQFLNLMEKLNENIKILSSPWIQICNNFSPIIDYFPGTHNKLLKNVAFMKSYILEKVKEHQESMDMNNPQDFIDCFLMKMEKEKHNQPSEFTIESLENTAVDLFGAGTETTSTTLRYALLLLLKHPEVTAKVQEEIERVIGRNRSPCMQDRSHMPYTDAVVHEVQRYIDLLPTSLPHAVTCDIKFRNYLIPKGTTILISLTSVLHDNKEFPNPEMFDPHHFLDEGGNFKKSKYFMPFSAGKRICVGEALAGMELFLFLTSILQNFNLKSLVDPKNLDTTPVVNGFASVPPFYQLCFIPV
# CYP2C9 inhib – blockers of cytochrome P450 2C9 activity – biochemical, luminescence, ADME assay, primary screen | CYP2C9 Supersomes, luciferin-H conversion | inhibition, % at 5 µM | 96,000 compounds, 20% hits | AID 777, 2007;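 active = blocking of liver enzyme CYP2C9 beyond about 50% at 5 µM, limit read from the data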
# PostGolgi yeast – phenotypic screen on post-Golgi transport, primary screen; inhibition, % at 10 µM; post-Golgi transport phenotypic cell assay; 98,000 compounds, 0.9% hits;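 also: yeast cells grown in 1536-well plates; yeast grown about 18 h at 30C before absorbance read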
# PostGolgi ctrl – growth inhibition of yeast control strain, primary screen, counter-screen for post-Golgi transport modulator project; efflux-deficient yeast background strain, growth absorbance A615, 16 h; inhibition, % at 10 µM; 98,000 compounds, 5% hits; AID 738, 2007
# CYP2C19 inh – blockers of cytochrome P450 2C19 activity – biochemical, luminescence, ADME assay, primary screen | inhibition, % at 5 µM | P33261 | CYP2C19 Supersomes, luciferin-H EGE luminescence, 30 min | 96,000 compounds, 21% hits;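 active = CYP2C19 inhibition above a set limit at 5 µM in the primary screen, cut at about 50% in these data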;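 also: plate controls were negative control wells for no effect and 2.5 mM tranylcypromine positive control for full effect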
# * hit, by the source's call; x = no result shown. Rule as the data show it, unless noted: active = inhibition above about 30%; inactive = the rest.
SMILES,CYP2C19 act,CYP2C9 act,CYP2C9 inhib,PostGolgi yeast,PostGolgi ctrl,CYP2C19 inh
COc1ccccc1-c1nn2c(C3COc4ccccc4O3)nnc2s1 (centres undefined),0.9,0.7,26,2,27,13
N#Cc1nc(-c2ccccc2F)oc1N1CCCC1,0.5,2.3*,-127,22,6,50*
O=C(Nc1ccc(-c2nc3ccccc3[nH]2)cc1)c1ccco1,0.3,0.6,39,0,4,66*
Cc1[nH]c2ccccc2c1SCC(=O)N1CCN(c2ccccc2)CC1,0.5,0.9,5,-1,15,49
Cn1c(=O)c2c(nc(N3CCCCCC3)n2CCSc2nc3ccccc3o2)n(C)c1=O,0.7,0.6,43,2,24,32
COc1ccc(N2C(=O)CC(Nc3ccc(N4CCOCC4)cc3)C2=O)c(OC)c1 (centres undefined),1,0.9,12,-3,22,4
CCCCN(C)/C=N/c1c(C#N)cnn1-c1ccc(C)cc1,0.6,0.4,60*,7,6,40
Nc1nc(SCc2nc(-c3ccccc3)no2)[nH]c(=O)c1-c1ccccc1,0.3,0.2,82*,3,-7,73*
CCOc1ccc(CNc2ncnc(N)n2)cc1,1,1,-1,22,-4,-2
COc1ccc(-n2cnnc2SCC(=O)N(C)C2CCS(=O)(=O)C2)cc1 (centres undefined),1.1,1.1,-12,-12,3,-6
CCOC(=O)Cc1csc(NC(=O)COc2ccc(OC)cc2)n1,1,0.8,16,-16,-3,3
CCC(c1nnnn1CCOC)N1CCN(C(=O)c2ccco2)CC1 (centres undefined),0.7,0.9,10,2,2,27
Cn1c(=O)[nH]c(=O)c2c1nc(NCCc1ccccc1)n2CC(O)COc1ccccc1 (centres undefined),0.8,0.8,18,14,14,19
Cc1cc2nc(-c3cccc(NC(=O)c4ccc(Br)o4)c3C)oc2cc1C,0.8,0.5,50*,-6,4,19
CC1CC(C)CN(CC(=O)N2CCc3[nH]c4ccccc4c3C2)C1 (centres undefined),0.3,0.5,48,2,0,66*
C=CCC(c1ccccc1F)N(CCN1CCOCC1)C(=O)Nc1cccc(Cl)c1 (centres undefined),0.7,0.1,87*,2,26,31
Cc1nc(C(F)(F)F)nc(Nc2ccc(Br)cc2)c1C#N,0.4,1,2,0,5,64*
Cc1ccc(NC(=O)N(CCCN2CCOCC2)Cc2cccs2)cc1C,0.4,0.5,53*,10,9,63*
Cc1ccc(CNC(=O)CCc2ccc(S(=O)(=O)NC3CCCCC3)cc2)cc1,0.5,0.3,69*,-6,21,52*
O=C(O)CSc1nc(-c2ccccc2)nc2c1oc1ccccc12,0.9,0.1,91*,1,9,7
O=C(Cn1nc(Cc2ccncc2)c2ccccc2c1=O)N1CCc2ccccc2C1,0.1,0.2,80*,-1,13,88*
CCCCOc1ccc(/C(N)=N/O)cc1,1.1,1.1,-6,6,-1,-10
O=c1c2c3c(sc2n(CCN2CCCC2)c(=O)n1Cc1ccco1)CCCCC3,0.6,0.5,52*,6,6,36
CN(C)c1nc(NS(=O)(=O)c2ccc(Cl)cc2)nc(N(C)C)n1,0.8,0.7,30,4,-2,22
CCCSC1=C(C#N)C(c2ccc(OC)cc2)C2=C(CC(C)(C)CC2=O)N1 (centres undefined),0.9,0.8,16,3,6,13
SMILES,CYP2C19 act,CYP2C9 act,CYP2C9 inhib,PostGolgi yeast,PostGolgi ctrl,CYP2C19 inh
CCOC(=O)c1nnc(-c2ccccc2)nc1Sc1c(Cl)cccc1Cl,0.8,0.4,58*,-1,15,23
Nc1nc(SCc2ccc3c(c2)OCO3)n[nH]1,1.1,1.1,-14,1,0,-13
CC(C)C(=O)Nc1ncc(C(F)(F)F)cc1Cl,1.1,0.9,7,4,9,-8
Cc1ccccc1-c1nc(CN2CCCC(C(=O)NCc3cccnc3)C2)c(C)o1 (centres undefined),1,1,0,1,2,5
COC(=O)CCC(=O)c1oc2ccccc2c1N,0.2,0.7,35,-4,-4,84*
c1ccc(-c2nc(NCc3cccnc3)c3ccccc3n2)cc1,0.7,0.4,65*,9,9,28
O=C(O)CCC(=O)Nc1ccc(S(=O)(=O)N2CCCC2)cc1,0.5,0.8,24,10,4,50*
CNc1nc2ccccc2n1/N=C/c1cccc(OC)c1OC,0.9,1,2,7,8,13
CC1CCN(S(=O)(=O)c2cccc(-c3csc(-c4cccnc4)n3)c2)CC1,0.1,0.2,79*,-7,9,85*
COCCN1Cc2cccc(C(=O)NCc3cccnc3)c2C1=O,0.2,0.9,8,-15,1,78*
O=C(CCc1ccccc1)N1CCN(c2ccc(Cl)cc2)CC1,0.5,0.6,44,12,5,50*
Brc1ccc(Oc2nsnc2N2CCOCC2)cc1,0.1,0.8,24,0,7,89*
CCN(CC)S(=O)(=O)c1ccc2oc(C(=O)O)c(C)c2c1,1,0.2,77*,3,7,-4
Cc1ccc(CCNC(=O)C2CCCN2S(=O)(=O)c2ccc3c(c2)CCC(=O)N3)cc1 (centres undefined),1,0.7,27,-2,0,2
COC(=O)Cc1cc(=O)[nH]c(/N=C(\N)Nc2ccccc2)n1,1,1.1,-6,-4,2,0
Cc1nn(C)c(C)c1NS(=O)(=O)c1ccccc1,0.7,0.9,7,1,8,27
COc1cc(CNc2ccc(C)c(C)c2)cc(OC)c1OC,0.1,0.4,58*,4,7,91*
O=C1CC(Sc2ncccn2)C(=O)N1c1ccccc1C(F)(F)F (centres undefined),0.4,0.9,5,1,2,59*
O=C(Nc1nc(-c2ccc3c(c2)OCO3)cs1)C1CC1,0.7,0.5,48,1,10,33
CCC/S(CC1CC1(Cl)Cl)=N\S(=O)(=O)c1ccc(C)cc1 (centres undefined),0.9,1,-3,-5,-6,5
O=C(CSc1ncn(-c2ccccc2)n1)Nc1ccc(Br)cn1,0.2,0.4,58*,-1,15,75*
CN1C(=O)C(=C2CCCCCC2)SC1=S,0.9,0.9,10,-3,7,14
CC(O)(CS(=O)(=O)Cc1ccccc1Cl)C(=O)Nc1cccc(C(F)(F)F)c1 (centres undefined),0.5,0.6,38,2,7,54*
CC(NS(=O)(=O)c1ccc(CCC(=O)N2CCN(C)CC2)cc1)c1ccccc1 (centres undefined),0.6,0.9,14,4,2,41
Cc1cc(NC(=O)CCN2C(=O)C3C4C=CC(C4)C3C2=O)c2ccccc2n1 (centres undefined),1,1.1,-6,-3,-3,-2

# Compound activity: PubChem, several laboratories
